This is a sample that favours compounds with a hit; in the whole collection about 1.1% have one here.
HDAC3 inhib = HDAC3 deacetylase inhibitors, primary screen, biochemical, fluorescence, cell-free homogeneous; inhibition, % at 8.3 µM; 320,000 compounds, 0.15% hits; recombinant HDAC3, fluorogenic peptide/trypsin coupled; Histone deacetylase 3 (Homo sapiens), O15379; AID 2718, 2010; in the data active = inhibition above about 26%, passing the limit was not always enough; inconclusive = no clear call, values can overlap the other calls
IDE inh = human IDE inhibitors in live cells, primary screen, fluorescence polarization, HEK cells, FAbetaB substrate. FAbetaB cleavage. inhibition, % at 5.59 µM. Insulin-degrading enzyme (Homo sapiens), P14735. 320,000 compounds, 0.41% hits;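 active = percent inhibition above the average of all tested compounds plus 3 SD, set per screening campaign, cut at about 16% in these data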;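 note: IDE supplied by intact live HEK cells; FP after avidin binding of uncleaved biotin substrate so inhibition keeps polarization high; 0% = DMSO wells and 100% = 60 µM reference IDE inhibitor Ii1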
IDE cell activ = human IDE activators in live cells, primary screen, fluorescence polarization, HEK cells, FAbeta-B substrate | Insulin-degrading enzyme (Homo sapiens), P14735 | FAbeta-B cleavage; 0% vehicle, 100% cell-free pure enzyme wells | activation, % at 5.96 µM | 340,000 compounds, 0.073% hits | AID 493087, 2011;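 active = activation above the mean of all tested compounds plus 3 SD, set per screening campaign, cut at about 17% in these data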
LANA-H2B inh = blockers of LANA interaction with H2A/H2B – biochemical, FP readout, HTS, primary screen. cell-free LANA-H2A/H2B peptide, fluorescence polarization. inhibition, % (concentration not given with the values). 320,000 compounds, 0.6% hits; in the data active = inhibition mostly above about 10%, no sharp cut-off; inactive = mostly below about 6.7%
Target sequence (Q9QR71 whole entry, looked up): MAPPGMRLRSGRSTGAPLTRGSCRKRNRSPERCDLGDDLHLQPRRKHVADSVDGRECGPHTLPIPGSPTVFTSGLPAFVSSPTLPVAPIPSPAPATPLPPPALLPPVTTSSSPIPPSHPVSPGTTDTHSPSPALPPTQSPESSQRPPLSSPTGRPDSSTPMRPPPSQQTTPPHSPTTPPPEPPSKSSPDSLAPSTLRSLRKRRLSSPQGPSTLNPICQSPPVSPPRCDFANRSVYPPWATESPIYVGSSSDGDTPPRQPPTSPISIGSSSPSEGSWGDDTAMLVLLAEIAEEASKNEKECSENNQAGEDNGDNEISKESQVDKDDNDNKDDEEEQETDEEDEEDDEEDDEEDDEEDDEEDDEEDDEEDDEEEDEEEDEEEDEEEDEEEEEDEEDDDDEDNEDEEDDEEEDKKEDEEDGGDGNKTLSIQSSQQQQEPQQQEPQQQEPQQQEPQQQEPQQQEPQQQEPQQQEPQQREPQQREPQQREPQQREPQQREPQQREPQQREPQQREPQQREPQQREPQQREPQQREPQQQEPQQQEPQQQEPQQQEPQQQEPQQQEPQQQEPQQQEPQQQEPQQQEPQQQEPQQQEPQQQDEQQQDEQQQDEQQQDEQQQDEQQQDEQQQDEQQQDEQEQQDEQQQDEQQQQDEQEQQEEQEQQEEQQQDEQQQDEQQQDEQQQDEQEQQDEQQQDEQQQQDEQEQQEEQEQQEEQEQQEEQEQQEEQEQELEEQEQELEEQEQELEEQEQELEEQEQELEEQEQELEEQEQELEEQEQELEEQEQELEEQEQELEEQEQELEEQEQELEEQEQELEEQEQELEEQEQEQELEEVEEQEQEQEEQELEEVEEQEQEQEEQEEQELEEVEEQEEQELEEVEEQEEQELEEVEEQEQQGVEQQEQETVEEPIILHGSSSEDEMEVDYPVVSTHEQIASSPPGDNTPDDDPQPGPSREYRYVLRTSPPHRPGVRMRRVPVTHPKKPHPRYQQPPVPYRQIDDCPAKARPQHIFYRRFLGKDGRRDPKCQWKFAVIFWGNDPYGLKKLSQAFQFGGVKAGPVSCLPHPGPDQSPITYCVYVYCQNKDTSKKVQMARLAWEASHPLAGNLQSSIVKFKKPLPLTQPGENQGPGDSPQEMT
IDE inh confirm = human IDE inhibitors in live cells, confirmation, fluorescence polarization, HEK cells, FAbetaB substrate | AID 435028, 2010 | 1,200 compounds, 51% hits | shares compounds with IDE inh | FAbetaB cleavage | inhibition, % at 5.59 µM;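 active = mean inhibition across triplicate wells above the cutoff set by the earlier primary insulin-degrading enzyme screen, cut at about 16% in these data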;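 note: 0% = DMSO wells and 100% = 60 µM reference IDE inhibitor Ii1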
HEK cytotox = cytotoxicity in HEK cells, cytotoxicity control for IDE inhibitor project, cell-based, luminescence. shares compounds with IDE inh. HEK293 cytotoxicity, ATP luminescence. inhibition, % at 5.59 µM. 1,200 compounds, 28% hits; in the data active = inhibition above about 22%;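 note: 0% = vehicle wells and 100% = reference cytotoxic drug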
* = called active by the depositor; ? = inconclusive; · = not tested or not shown.

SMILES	HDAC3 inhib	IDE inh	IDE cell activ	LANA-H2B inh	IDE inh confirm	HEK cytotox
COc1ccccc1/C=C/C1NC(=O)NC(C)=C1C(=O)OC(C)C (stereo not drawn)	-2	2	-10	0	·	·
CC(=O)Nc1cccc(C)c1	0	-2	4	-2	·	·
CCC(=O)NNC(=O)CCC(=O)Nc1cccc(Cl)c1C	6	9	5	2	·	·
CC(=Nc1ccc(Br)cc1)c1sc2ccccc2c1O	-1	20*	-57	2	54*	15
COc1ccc2oc(C(=O)Nc3ccccn3)c(C)c2c1	7	-3	5	2	·	·
CS(=O)(=O)c1ccc(N)c(SSc2cc(S(C)(=O)=O)ccc2N)c1	11	30*	-24	-4	27*	7
Cc1cccc(C)c1OCc1cc(C(=O)NC2CCC(O)CC2)no1 (stereo not drawn)	7	-6	5	21*	·	·
CC(=O)Oc1ccc(Cl)cc1/C=C/c1cc(OC(C)=O)c2ccccc2n1	0	37*	·	4	89*	19
Nc1ccccc1Sc1nc2ccccc2[nH]1	-1	16*	-16	0	6	3
CCN(CC(=O)Nc1c(F)cccc1F)C(=O)CCCc1nc2ccccc2c(=O)[nH]1	3	2	7	9.7*	·	·
COC(=O)c1cc(NC(=O)c2ccc(-c3ccccc3)cc2)ccc1Cl	-4	30*	-19	7	9	28*
CCN1C(=O)/C(=C/C=C2/CCCN2C)OC1=S	?	19*	-30	2	26*	10
Cc1c(CCC(=O)NCC(=O)NCC(=O)O)c(=O)oc2cc3oc4c(c3cc12)CCCC4	-5	24*	-12	0	12	11
O=C(COC(=O)c1cccc(Cl)c1)Nc1cc(S(=O)(=O)N2CCOCC2)ccc1N1CCOCC1	·	·	3	·	·	·
CCN1/C(=C/c2cc[n+](CCCS(=O)(=O)[O-])c3ccccc23)Sc2ccccc21	13	26*	-8	-169	28*	10
CCCCC1CCc2[nH]nc(C(=O)O)c2C1 (stereo not drawn)	-2	-6	-2	2	·	·
COc1ccc(CNC(=O)COC(=O)c2ccc(F)c(S(=O)(=O)N3CCOCC3)c2)cc1	-1	17*	-3	-2	1	7
CC(C)C[C@H](NC(=O)c1nc[nH]c1C(=O)NCC(=O)OC(C)(C)C)C(=O)OC(C)(C)C	30*	-3	2	-2	·	·
COC(=O)c1cc(NC(=O)Nc2cccc(Cl)c2)ccc1Cl	20	0	1	2	·	·
O=C(OCCN1C(=O)c2cccc3c(N4CCOCC4)ccc(c23)C1=O)c1cccc(Cl)c1	2	91*	·	37*	81*	38*
CCN1C(=O)/C(=C/C=C2/SCCN2C)SC1=S	6	27*	-44	1	69*	21
Cc1ccc(OCCCCNC2CCCC(C)C2C)c(C)c1 (stereo not drawn)	4	0	7	2	·	·
O=C(Nc1ccc(F)cc1)N1CCN(c2nc3ccccc3s2)CC1	3	12	-7	3	·	·
CC(C(=O)Nc1ncn[nH]1)N1C(=O)c2ccccc2C1=O (stereo not drawn)	5	2	4	17*	·	·
COCCNC(=O)/C(C#N)=C/c1ccc(OC(=O)c2cccs2)c(OC)c1	·	·	-1	·	·	·
SMILES	HDAC3 inhib	IDE inh	IDE cell activ	LANA-H2B inh	IDE inh confirm	HEK cytotox
COc1ccc(OC)c(CCNC(=O)Cn2sc3nc(C)cc(C)c3c2=O)c1	-3	20*	·	-3	7	125*
O=[N+]([O-])c1ccc(/C=C/C2=NN(c3ccccc3)C(c3ccco3)C2)cc1 (stereo not drawn)	4	36*	-100	-6	53*	19
FC(F)(F)Oc1ccc(NC(=S)NCCCN2CCOCC2)cc1	-1	-1	0	4	·	·
Cc1nn(Cc2cccc(F)c2)c(C)c1NC(=O)c1c(Cl)cnn1C	2	4	2	5	·	·
CN1CCc2c(sc(NC(=O)c3ccc(S(=O)(=O)N4CCCCCC4)cc3)c2C(N)=O)C1	0	25*	-18	-2	4	19
O=C(C1CC1)N1N=C(C2CCCCC2)CC1(O)C(F)(F)F (stereo not drawn)	-3	6	6	-17	·	·
O=C(N/N=C/c1ccc(OC(F)F)cc1OC(F)F)NC1CCCCC1	29*	0	8	1	·	·
Cc1cccc(Nc2ncnc3c2cnn3C)c1	1	8	-15	-6	·	·
O=C1C=C(c2ccc(C(=O)O)cc2)C[C@@H](c2ccc(F)cc2)C1	-5	9	-1	1	·	·
Cc1nc2c(ccc3nc(NC(=O)c4ccc5c(c4)OCCO5)sc32)s1	5	19*	-21	4	6	31*
Cc1cc(C)c2c(=O)n(CC(=O)Nc3cccc(Cl)c3C)sc2n1	0	40*	-62	-1	6	79*
Cc1nn(-c2ccccc2)c(C)c1/C=C/C(=O)OCC(=O)Nc1ccc(C(N)=O)cc1	-1	1	1	3	·	·
O=C(Nc1cccc(NC(=O)c2cccs2)c1)c1ccc2c(c1)OCCO2	2	5	-1	-8	·	·
O=c1c(O)c(-c2cccs2)oc2ccccc12	-1	-18	-85	1	·	·
O=C(CN1C(=O)S/C(=C\c2cc(Cl)c(O)c(Cl)c2)C1=O)Nc1ccccc1	13	21*	-26	-5	23*	6
CCCc1cc(C(=O)NC(C)C2CCCO2)cs1 (stereo not drawn)	-1	4	3	-4	·	·
COc1ccc(/C=C2\SC(=S)N(C(C)C(=O)NC3C=CS(=O)(=O)C3)C2=O)cc1 (stereo not drawn)	1	5	4	-3	·	·
CCN(CC(=O)NCc1ccc(Cl)cc1)C(=O)/C=C/c1ccc(Cl)c([N+](=O)[O-])c1	-5	-5	2	-2	·	·
Cc1cc(C)c2c(=O)n(CC(=O)Nc3ccc(Br)c(C)c3)sc2n1	1	61*	-51	0	19*	22
O=C(CN1C(=O)S/C(=C\c2ccccn2)C1=O)Nc1ccccc1	0	·	2	-4	·	·
O=C(Nc1nc2c(s1)CN(Cc1ccccc1)CC2)C1CCC1	4	11	-1	-1	·	·
CC(=O)N/N=C/c1cc(C(C)C)cc(/C=N/NC(C)=O)c1O	?	23*	-46	3	35*	4
Cc1oc2ccc(O)cc2c1C(=O)c1ccccc1	-2	4	4	-10	·	·
